# Results published in ChEMBL document CHEMBL1201862, “PubChem BioAssay data set” (2004).
# Out of some 400,000 compounds screened, about 2,100 (0.53%) were called active. Not shown: some 14% with an inconclusive outcome. How the calls were made is not given here. The list comes from a sample in which actives are over-represented; it also holds similar structures and randomly drawn compounds.
# Target: Ataxin-2 (Homo sapiens) (UniProt Q99700)
# Test: qHTS for Inhibitors of ATXN expression.
# Type: functional
# Chain of Ataxin-2 (Homo sapiens) (Q99700 whole entry): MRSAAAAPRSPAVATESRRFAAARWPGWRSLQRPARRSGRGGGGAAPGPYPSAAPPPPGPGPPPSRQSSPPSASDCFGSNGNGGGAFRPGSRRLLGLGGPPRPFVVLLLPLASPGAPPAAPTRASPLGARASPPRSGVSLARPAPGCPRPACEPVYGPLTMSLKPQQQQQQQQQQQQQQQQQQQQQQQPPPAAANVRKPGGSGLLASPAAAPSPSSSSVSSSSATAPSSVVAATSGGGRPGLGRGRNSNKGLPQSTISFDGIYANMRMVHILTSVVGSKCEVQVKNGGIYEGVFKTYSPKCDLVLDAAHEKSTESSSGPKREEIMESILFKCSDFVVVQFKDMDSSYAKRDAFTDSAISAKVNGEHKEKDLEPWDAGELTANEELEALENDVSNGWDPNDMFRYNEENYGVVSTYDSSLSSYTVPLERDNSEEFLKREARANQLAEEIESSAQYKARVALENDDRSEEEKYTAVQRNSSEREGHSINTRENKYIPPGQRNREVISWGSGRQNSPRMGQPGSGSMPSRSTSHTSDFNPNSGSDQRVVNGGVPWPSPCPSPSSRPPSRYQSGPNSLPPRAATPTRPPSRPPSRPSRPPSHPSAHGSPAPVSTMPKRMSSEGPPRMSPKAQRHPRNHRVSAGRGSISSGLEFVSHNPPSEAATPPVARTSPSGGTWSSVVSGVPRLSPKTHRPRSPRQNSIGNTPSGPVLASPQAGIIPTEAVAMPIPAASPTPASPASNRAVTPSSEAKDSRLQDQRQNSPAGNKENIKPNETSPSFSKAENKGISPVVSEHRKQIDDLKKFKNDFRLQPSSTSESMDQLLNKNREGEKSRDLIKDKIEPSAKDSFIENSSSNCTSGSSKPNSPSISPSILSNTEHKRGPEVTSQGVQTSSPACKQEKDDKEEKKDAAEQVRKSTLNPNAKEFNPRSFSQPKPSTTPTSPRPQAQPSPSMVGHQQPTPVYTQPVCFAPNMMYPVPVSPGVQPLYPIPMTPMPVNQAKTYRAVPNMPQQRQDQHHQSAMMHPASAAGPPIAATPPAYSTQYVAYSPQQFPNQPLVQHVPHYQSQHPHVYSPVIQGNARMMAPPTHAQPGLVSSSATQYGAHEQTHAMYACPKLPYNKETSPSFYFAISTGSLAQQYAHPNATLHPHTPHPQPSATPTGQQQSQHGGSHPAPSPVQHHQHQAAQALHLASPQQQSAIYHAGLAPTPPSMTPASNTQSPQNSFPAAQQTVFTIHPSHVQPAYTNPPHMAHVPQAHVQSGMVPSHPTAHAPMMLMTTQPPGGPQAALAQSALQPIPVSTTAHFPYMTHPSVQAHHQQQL
row,Structure (SMILES),Potency
1,COc1cccc(/C=N/NC(=O)NC2CCCCC2)c1O,inactive
2,Cc1ccc(C(=O)NCC(=O)N/N=C/c2cccs2)cc1[N+](=O)[O-],inactive
3,COc1cc(/C=C/c2nc3ccccc3s2)cc(OC)c1O,inactive
4,COc1ccc(CCN2C(=O)CS/C2=N/NC(=O)c2ccccc2F)cc1OC,inactive
5,CCc1ccccc1NC(=O)CN(C)C(=O)Cn1ncc(Cl)c(Cl)c1=O,35.5 µM (active)
6,Cc1ccc(/C=N/N2C(=O)c3ccccc3NC2c2ccc(C)cc2)cc1 (stereo unspecified),inactive
7,O=C1N[C@@H](Cc2c[nH]c3ccccc23)COC(=O)[C@@H](Cc2ccc(F)cc2)C/C=C\C[C@H]1CC(=O)N(CCO)Cc1ccccc1,35.5 µM (active)
8,COc1cc(C2CC(=O)N(Cc3ccc(F)cc3)c3ccccc3S2)cc(OC)c1OC (stereo unspecified),28.2 µM (active)
9,Cc1ccc(-c2cc(C(F)(F)F)n3ncc(C(=O)N4CCCCC4c4cccnc4)c3n2)cc1 (stereo unspecified),inactive
10,Cc1ccc(Cl)cc1N1CCN(C(=O)c2cnn(-c3ccc(Cl)cc3)c2C2CCNCC2)CC1,39.8 µM (active)
11,Cc1nc2nc(-c3ccc(Cl)cc3)cn2nc1C,inactive
12,Fc1ccc(C2=CC(c3ccc(Br)o3)n3ncnc3N2)cc1 (stereo unspecified),inactive
13,Cc1cc(C)cc(-n2c(SCC(N)=O)nc3c(oc4ccccc43)c2=O)c1,22.4 µM (active)
14,O=C(COc1ccc([N+](=O)[O-])cc1)N(C1CCCCC1)C1CCS(=O)(=O)C1 (stereo unspecified),inactive
15,CCOC(=O)c1cc2c(=O)n3ccccc3nc2n(CC2CCCO2)/c1=N\C(=O)c1ccccc1F (stereo unspecified),inactive
16,Cc1ccc(S(=O)(=O)NNc2c3ccccc3nc3ccc(Cl)cc23)cc1,inactive
17,COCCn1c(SC2CCCCC2=O)nnc1-c1ccncc1 (stereo unspecified),inactive
18,COc1ccc(CCn2c(=S)[nH]c3ccc(N4CCOCC4)cc3c2=O)cc1OC,inactive
19,Cc1cccc(N2C(=O)c3ccccc3C2=O)n1,inactive
20,COc1ccc(-c2sc(C(=O)c3ccc(Cl)cc3Cl)cc2CC(=O)O)cc1,inactive
21,COc1ccc(/C=C/C(=O)Nc2ccc(Cl)c(Cl)c2)cc1OC,31.6 µM (active)
22,O=C(Nc1ccc2oc(=O)ccc2c1)c1ccc(-c2cccc([N+](=O)[O-])c2)o1,39.8 µM (active)
23,Cc1nn(C(C)C(=O)NCC2CCCO2)c(C)c1[N+](=O)[O-] (stereo unspecified),inactive
24,CCCCOc1ccccc1C1C(C(=O)OC)=CN(CC)C=C1C(=O)OC,inactive

row,Structure (SMILES),Potency
1,CCCCn1c(NC(C)=O)c(C#N)c2nc3ccccc3nc21,inactive
2,COc1cccc(C(=O)Oc2c(Sc3ccc(C)cc3)c(C)nn2C(C)(C)C)c1OC,20 µM (active)
3,Cc1ccc(C23OCCN2CCn2nc4ccccc4c23)cc1 (stereo unspecified),inactive
4,COc1ccc(C(=O)c2oc3ccc(OC)cc3c2NC(C)=O)cc1,inactive
5,Sc1nnc(-c2cc3c(s2)-c2ccccc2CC3)o1,inactive
6,CN(C)C(CN=C(S)Nc1cccc(Cl)c1)c1cccnc1 (stereo unspecified),inactive
7,Cc1ccc(Cn2c(=O)c3ccccc3n3nc(C)cc23)cc1,inactive
8,CC(C)Cc1ccc(C(C)C(=O)Nc2ncccn2)cc1 (stereo unspecified),inactive
9,Oc1nccc(SCc2ccc(Cl)cc2Cl)n1,inactive
10,COc1ccccc1CNC(=O)CCC1N=C2c3ccccc3N=C(SCc3ccc(C)cc3C)N2C1=O (stereo unspecified),17.8 µM (active)
11,CCN(CC)c1ccc(/C=C/C(=O)C2C(=O)C=C(C)OC2=O)cc1 (stereo unspecified),inactive
12,C[C@H](NC(=O)c1[nH]cnc1C(=O)NCc1ccc(CNC(=O)OC(C)(C)C)cc1)C(=O)OCc1ccccc1,25.1 µM (active)
13,Cc1sc2ncnc(N/N=C/c3cccc(O)c3)c2c1C,inactive
14,O=C1/C(=C/c2ccco2)Oc2c1ccc(O)c2CN1CCCCC1,inactive
15,CN(Cc1ccc(OC(F)F)cc1)C(=O)C1CCN(S(=O)(=O)c2ccc3c(c2)OCCO3)CC1,inactive
16,C#CC(=O)N(c1ccc(OC)cc1OC)C(C(=O)NC1CCCC1)c1cccs1 (stereo unspecified),2.12 µM (active)
17,CCOc1ccc(NCc2cccn2-c2nnc(N3CCC(C(=O)NCCCN4CCCCC4CC)CC3)s2)cc1 (stereo unspecified),22.4 µM (active)
18,COc1cc(/C=C2\C(=N)N3N=C(CC(=O)N4CCOCC4)SC3=NC2=O)cc(OC)c1O,inactive
19,CN(C)/C=C1\C=C2C(=O)c3ccccc3N2C1=O,inactive
20,COc1ccccc1C1c2c(-c3ccc(Cl)cc3)n[nH]c2C(=O)N1c1ccc(C)cc1 (stereo unspecified),39.8 µM (active)
21,COC(=O)C1CCN(C(c2cc(OC)c(OC)c(OC)c2)c2sc3nc(C)nn3c2O)CC1 (stereo unspecified),inactive
22,COc1cccc(/C=C/C(=O)Nc2ccccc2N2CCOCC2)c1,inactive
23,CCCCCCSc1ccc(-c2nc3cnccn3c2NC2CCCCC2)cc1,inactive
24,ClC1(Cl)CC1CSc1nc2ccccc2[nH]1 (stereo unspecified),inactive

row,Structure (SMILES),Potency
1,N=c1c(C(=O)NC2CCCC2)cc2c(=O)n3ccccc3nc2n1Cc1ccccc1,inactive
2,CCN(CC)c1ccc2cc(C(N)=O)c(=O)oc2c1,inactive
3,CCS(=O)(=O)c1ncc(Cl)c(C(=O)Nc2ccc(C)cc2)n1,35.5 µM (active)
4,N=C1SC(c2ccccc2)C(=O)N1c1ncc(Cc2ccccc2Cl)s1 (stereo unspecified),12.6 µM (active)
5,COc1ccc(CNc2cccc3[nH]c(C(F)(F)F)nc23)cc1OC,inactive
6,COc1cccc(CNn2cnnc2)c1O,inactive
7,Cc1ccc(S(=O)(=O)N2CCOCC2)cc1NC(=O)COC(=O)CNC(=O)c1ccc(C(C)(C)C)cc1,inactive
8,C=CCc1c(O)c(CC)cc2c(C)cc(=O)oc12,inactive
9,O=c1c2c(-c3ccccc3)csc2nc2c3ccccc3c(NCCN3CCOCC3)nn12,inactive
10,COC(=O)/C=C1/SC(NNC(=O)c2ccc(Cl)cc2Cl)=NC1=O,inactive
11,Cc1c(C#N)c2n(c1C)CCCC(=O)N2,inactive
12,O=C(OCC(=O)N1CCN(c2ccc(F)cc2)CC1)c1cnc2ccccc2n1,inactive
13,CCC(C)N1CCC2(CC1)N=c1c3c(O)c4c(O)c(C)c5c(c4c1=N2)C(=O)[C@@](C)(OC=C[C@H](OC)[C@@H](C)[C@@H](OC(C)=O)[C@H](C)[C@H](O)[C@H](C)[C@@H](O)[C@@H](C)C=CC=C(C)C(=O)N3)O5 (stereo partly specified),22.4 µM (active)
14,COc1ccc(-n2nc(C#N)c(Cl)cc2=O)cc1,39.8 µM (active)
15,OC(c1ccccc1)(c1ccccc1)C1CCN(CCCOc2cccc(OC(F)(F)F)c2)CC1,35.5 µM (active)
16,CCCCN1CCc2c1nc1ccc(Br)cc1c2N,31.6 µM (active)
17,CC1(Cc2cc(Cl)ccc2C(F)(F)F)C(=O)Nc2ccc(-c3ccc(F)c(Cl)c3)cc21 (stereo unspecified),28.2 µM (active)
18,CC(C)(C)c1ccc(OCC(=O)NNC(=O)Nc2ccccc2)cc1,inactive
19,CC1CCC(NC(=O)c2nn(C)c3c2CS(=O)(=O)c2ccccc2-3)CC1 (stereo unspecified),39.8 µM (active)
20,CCCC(=O)OCCNc1cc(Sc2nccn2C)c2nonc2c1[N+](=O)[O-],39.8 µM (active)
21,CC(C)(C)C(=O)Nc1nc2c(s1)CN(Cc1ccccc1)CC2,inactive
22,COc1ccc2c(c1)C(=NN)c1cc(OC)ccc1-2,31.6 µM (active)
23,N=c1c(C(=O)NCC2CCCO2)cc2c(=O)n3ccccc3nc2n1CCCO (stereo unspecified),inactive
24,CCCCc1ccc(-c2csc(/C(C#N)=C\c3ccco3)n2)cc1,inactive

row,Structure (SMILES),Potency
1,CCCc1nc2c3ccccc3ccn2c1Cc1ccccc1,22.4 µM (active)
2,Cc1ccc(NC(=S)NCc2ccccc2)cc1C,inactive
3,Cc1cccc(CC(=O)N2CCC(N3CCC(C(=O)N4CCOCC4)CC3)CC2)c1,inactive
4,COC(=O)c1sc(-c2ccc(C(C)(C)C)cc2)cc1NC(=O)/C=C/C(=O)O,39.8 µM (active)
5,COc1cc(Nc2ccccn2)cc(C(=O)Nc2cccc(C(F)(F)F)c2)c1,28.2 µM (active)
6,COc1ccc(-c2ccc3c(N)c(C(=O)Nc4ccc(C)cc4C)sc3n2)cc1OC,inactive
7,CC(OC(=O)c1ccccc1O)C(=O)Nc1ccc(Cl)cn1 (stereo unspecified),inactive
8,Cc1cccc(C2=NN(c3ccccc3)[C@@H](C(=O)N3CCOC3=O)[C@@H]2c2ccc(Cl)cc2)c1,inactive
9,Oc1ccc2c(c1)OCC1(O)Cc3cc(O)c(O)cc3C21 (stereo unspecified),39.8 µM (active)
10,COC(=O)C1=CN(Cc2cccs2)C=C(C(=O)OC)C1c1cccc(O)c1,inactive
11,CCCc1cc(=O)oc2c(CN3CCCC3)c(O)c(Cl)cc12,inactive
12,CCOC(=O)c1c(-c2ccccc2)nnn1-c1nc(OCC)nc(N2CCCCC2)n1,39.8 µM (active)
13,COc1ccc(CNc2nc3ccccc3n2C)c(OC)c1,inactive
14,CC1=C(C(=O)N(C(C)C)C(C)C)CC(CC(=O)NCCCCc2ccccc2)C(=O)N1CCC1=CCCCC1 (stereo unspecified),39.8 µM (active)
15,O=[N+]([O-])c1ccc(Cc2ccccn2)c([N+](=O)[O-])c1,inactive
16,O=C(/C=C/c1ccco1)Nc1ccc2nc3n(c(=O)c2c1)CCCC3,inactive
17,CCCCC[C@H](C)N1C[C@H](COCc2ccccc2)Oc2cc(N3CC[C@H](N(C)C)C3)ccc2S1(=O)=O,39.8 µM (active)
18,Cn1c(C(=O)NC2CCCCC2)cc2c(=O)n3ccccc3nc21,inactive
19,COc1cc2cc(C(=O)N3CCN(Cc4ccc5c(c4)OCO5)CC3)c(=O)oc2cc1OC,inactive
20,COc1ccc(-c2nn(-c3ccccc3)cc2/C=N/N2C(=O)CSC2=S)cc1,39.8 µM (active)
21,CN(Cc1ccccc1)C(NC(=O)c1ccco1)C(Cl)(Cl)Cl (stereo unspecified),inactive
22,CCOc1ccc(NC(=O)c2cc3ccccc3cc2O)cc1,inactive
23,O=C(Nc1ccccc1)Nc1ccccc1C(=O)NCCCN1CCOCC1,inactive
24,COc1ccc2ccccc2c1/C=N/Nc1cccc(C(=O)O)c1,inactive
